Rows were chosen to be rich in hits. Some 0.5% of all compounds tested hit in one or more screens of this group.
AddAB inh = less growth of phage-infected E. coli with AddAB; E. coli expressing H. pylori AddAB, absorbance growth; inhibition, % at 11.9 µM; hit rate 0.29% among 330,000; AID 435030; in the data active = inhibition above about 12%;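 also: 0% = vehicle wells of infected cells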
Tat transport = E. coli Tat transport inhibition. E. coli MC4100 TorA-mCherry Tat export, fluorescence. inhibition, % at 10 µM. hit rate 0.036% among 340,000. AID 488895;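 active = mean replicate inhibition at least 50% and at least half of replicates individually reaching 50%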;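 also: exported cargo escapes ClpAP degradation while cytoplasmic cargo is degraded and loses fluorescence; 0% = median of neutral control wells and 100% = median of NaSCN control wells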
E coli growth-1 = counter-screen for AddAB inhibitors: E. coli growth inhibition; inhibition, % at 11.9 µM; AID 449728; hit rate 0.27% among 330,000; E. coli V3065 growth, OD600 absorbance, 18 h;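 active = inhibition above the campaign's mean inhibition across all tested compounds plus 3 SD, cut at about 9.9% in these data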;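 also: uninfected addAB+ strain grown without phage in ampicillin broth; 0% = DMSO wells and 100% = ciprofloxacin 0.95 µg/ml wells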
phage Ecoli inh = E. coli growth loss with phage present. growth absorbance. inhibition, % at 11.9 µM. hit rate 0.26% among 360,000; in the data active = inhibition above about 11%
E coli growth-2 = blocks Escherichia coli growth; OD600, 23 h; stronger effect = lower value; OD600 absorbance (concentration not given with the values); hit rate 0.21% among 330,000; AID 1053175;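 active = OD600 absorbance below the run mean of sample wells minus 3.6 SD, in any replicate, cut at about 0.56 in these data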
Numbers without * were called inactive; . = no result given.

SMILES	AddAB inh	Tat transport	E coli growth-1	phage Ecoli inh	E coli growth-2
CCN1CC2C3C(=O)N(C)C(=O)C3[C@](C)(C1=O)N2C(=O)c1ccccc1 (some centres not stated)	.	.	.	.	0.7
Cc1c(Cl)cnn1CC(=O)NC1C(=O)N2C(C(=O)O)=C(CSc3nnnn3C)CSC12 (configuration not stated)	-2	0	-2	8	0.074*
COC1C(OC(N)=O)C(O)C(Oc2ccc3c(O)c(NC(=O)c4ccc(O)c(CC=C(C)C)c4)c(=O)oc3c2C)OC1(C)C (configuration not stated)	.	.	.	.	0.38*
CCCCNC(=S)Nc1ccc(C(F)(F)F)cc1	11	0	11*	10	0.56
Oc1ccc(-c2nc(-c3ccc(F)cc3)c(-c3ccncc3)[nH]2)cc1	0	-13	1	3	0.32*
CC(=O)Oc1ccc(C(=O)Cc2ccccn2)c(O)c1	3	56*	-1	3	0.65
O=C(C1=CC(c2ccc(Br)cc2)CC(OCCCCO)O1)N1CCN(Cc2ccccc2)CC1 (configuration not stated)	.	.	.	.	0.63
CCc1ccc(NC(=O)NNC(=O)c2cc3ccccc3cc2O)cc1	5	-16	7	7	0.7
CCOC(=O)C(CC)Sc1nc2c(cnn2-c2ccc(F)cc2)c(=O)[nH]1 (configuration not stated)	1	2	0	1	0.64
NS(=O)(=O)c1ccc(NNC(=O)c2ccccc2)cc1	1	-7	1	2	0.63
Cc1ccc(CN=c2c([N+](=O)[O-])nn(-c3ccc4c(c3)OCCO4)n2O)cc1	3	-6	1	4	0.69
c1ccc2c(NCCCN3CCOCC3)c3ccccc3nc2c1	15*	.	10*	6	0.63
Cc1ccccc1NC1=C/C(=N\S(=O)(=O)c2ccc(C(=O)O)cc2)c2ccccc2C1=O	11	-16	4	6	0.64
CNS(=O)(=O)c1cccc(C(=O)OCC(=O)Nc2cc(F)ccc2F)c1	3	-12	11*	0	0.7
CCOC(=O)N1CCN(C(=O)c2cn(CC)c3cc(N4CCN(C)CC4)c(F)cc3c2=O)CC1	101*	.	100*	.	.
COC1C=CO[C@@]2(C)Oc3c(C)c(O)c4c(O)c(c(C=NN5CCN(C6CCCC6)CC5)c(O)c4c3C2=O)NC(=O)C(C)=CC=CC(C)C(O)C(C)C(O)C(C)C(OC(C)=O)C1C (some centres not stated)	.	.	.	.	0.07*
CCCC(=O)Nc1ccc(C(=O)NN=Cc2ccc([N+](=O)[O-])o2)cc1	.	.	.	.	0.62
CCN1/C(=C/C=C/c2oc3ccc4ccccc4c3[n+]2CC)Oc2ccc3ccccc3c21	11	.	11*	.	0.69
COc1ccc(C2CC=C(C(=O)O)C(c3ccccc3)N2S(=O)(=O)c2ccc(C)cc2)cc1OC (configuration not stated)	.	.	.	.	0.67
COC(=O)NN=Cc1ccc([N+](=O)[O-])o1	.	.	.	.	0.051*
CCc1cccc2c(C(=O)COC(=O)c3ccccc3)c[nH]c12	2	1	1	3	0.09*
CNc1nc(NCc2ccccc2)c2ccccc2n1	2	-7	0	4	0.48*
CC(=O)n1cc(C=NNC(N)=S)c2ccccc21	.	.	.	.	0.71
O=C1CCCC=CCC(CC(=O)N(CCO)Cc2ccccc2)C(=O)NC(Cc2ccccc2)CO1 (configuration not stated)	.	.	.	.	0.69
C=CCNC(=S)NN=C(C)c1ccccn1	.	.	.	.	0.53*
SMILES	AddAB inh	Tat transport	E coli growth-1	phage Ecoli inh	E coli growth-2
O=C(NN=C/C(Br)=C/c1ccccc1)c1ccncc1	.	.	.	.	0.46*
Oc1c(Br)cc(Br)cc1/C=N/Nc1ccc(Cl)nn1	0	-5	1	0	.
CCCCCCn1cc(C(=O)O)c(=O)c2cc(F)c(N3CCN(C)CC3)cc21	1	8	0	.	0.63
CCCC[n+]1ccn(-c2nc3ccccc3nc2[N-]S(=O)(=O)c2ccccc2)c1	3	7	0	1	0.71
O=c1[nH]cnc2c1ncn2[C@@H]1C[C@@H](O)[C@H](CO)O1	2	-13	-2	1	0.61
NC1=NCC(Cc2ccc(O)cc2)N1CCCCC1CCCCC1 (configuration not stated)	.	.	.	.	0.45*
O=C(Oc1c(CN2CCOCC2)cc(Cl)c2cccnc12)c1cccs1	-2	3	-8	-3	0.67
c1ccc(Nc2nc(NCC3CCCO3)c3ccccc3n2)cc1 (configuration not stated)	2	-21	1	1	0.47*
CCCCCCCCCn1c2c(c(=N)c3c1CCC3)CCCC2	.	30	.	.	0.43*
COc1ccc(N(CC(=O)Nc2cccc(C)c2C)S(=O)(=O)c2c(C)n[nH]c2C)cc1	5	3	2	3	0.72
CC[n+]1ccccc1/C=C1\Sc2ccc(C)cc2N1C	2	-2	2	0	0.64
CC=CC=CC(=O)Nc1cccc(C2=NOC3(C2)CC(C(N)=O)N(C(=O)c2cc([N+](=O)[O-])cc([N+](=O)[O-])c2)C3)c1 (configuration not stated)	.	.	.	.	0.69
O=C1C=C(Nc2ccccc2O)c2ccccc2C1=O	3	-4	-5	2	0.48*
COC(=O)NC1CC2C3CCC4CC(OC)CC[C@]4(C)C3CC[C@]12C (some centres not stated)	.	.	.	.	0.64
O=[N+]([O-])c1ccc(NC(=S)NCCc2ccccc2)cc1	8	-3	6	8	0.59
CCn1cc(C(=O)N2CCN(c3cccc(C)c3C)CC2)c(=O)c2ccc(C)nc21	0	11	-1	-1	0.42*
Cn1c(N)c(C(=O)COC(=O)C2CCCN2S(=O)(=O)c2ccc(Cl)cc2)c(=O)n(C)c1=O (configuration not stated)	.	.	.	.	0.71
O=C(Nc1cccc([N+](=O)[O-])c1)c1ccncc1	5	-7	-2	4	0.7
O=C(NN1C(=O)c2ccccc2NC1c1ccc([N+](=O)[O-])o1)c1ccc(Br)cc1 (configuration not stated)	3	-2	2	5	0.69
Cc1ccc2c(c1)N(C)/C(=C/c1cccc[n+]1C)S2	2	0	-2	0	0.53*
CCOc1ccc2[nH]c3c(NCCC(C)C)ncnc3c2c1	.	-4	.	8	0.5*
CCC[C@@H](CN1CCC[C@H]1CN1C(N)=NC[C@H]1CC(C)C)N1C[C@@H](Cc2ccccc2)N(CCc2ccc(Cl)c(Cl)c2)C1=N	5	0	8	1	0.059*
CO[C@@]1(NC(=O)C2SC(=C(C(N)=O)C(=O)O)S2)C(=O)N2C(C(=O)O)=C(CSc3nnnn3C)CSC21 (some centres not stated)	.	.	.	.	0.061*
O=c1c(Br)ccc(Br)cc1Br	.	6	.	7	0.52*
NC(N)=NN=Cc1ccc(OCc2ccc(Cl)cc2Cl)cc1	.	.	.	.	0.048*
CC(=O)c1cn(CC(=O)Nc2ccc(C)c(C)c2)c2ccccc12	2	-8	4	3	0.71
CCOC(=O)N/N=C/C(Cl)=C/c1ccccc1	9	5	13*	2	.
C#CCOCCOCCOCCNc1nc(N2CCN(C(=O)Cn3cc(CCCN=C(N)N)nn3)CC2)nc(N2CCN(C(=O)C(C(C)CC)n3cc(CCCCN)nn3)CC2)n1 (configuration not stated)	.	.	.	.	0.71
CC(C)CC(CC#N)N1CCN(CCc2ccccc2)CCC1=O (configuration not stated)	.	.	.	.	0.69

Source: PubChem BioAssay (several laboratories)
